Compound activity as filed in PubChem.
AmpC inh no detg: qHTS Inhibitors of AmpC Beta-Lactamase (assay without detergent); P00811; AmpC nitrocefin hydrolysis, absorbance 480 nm, 0.0001% Triton; Potency, µM (highest dose often 57.1 µM), for the others: at the highest dose activity change, negative = inhibition, usual class: inhibitors; hit rate 0.52% among 330,000;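 note: plate controls were no compound for no effect and no enzyme for full effect; nearly all actives have a fitted effect of over 20% in size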
Target sequence (P00811 whole entry, looked up): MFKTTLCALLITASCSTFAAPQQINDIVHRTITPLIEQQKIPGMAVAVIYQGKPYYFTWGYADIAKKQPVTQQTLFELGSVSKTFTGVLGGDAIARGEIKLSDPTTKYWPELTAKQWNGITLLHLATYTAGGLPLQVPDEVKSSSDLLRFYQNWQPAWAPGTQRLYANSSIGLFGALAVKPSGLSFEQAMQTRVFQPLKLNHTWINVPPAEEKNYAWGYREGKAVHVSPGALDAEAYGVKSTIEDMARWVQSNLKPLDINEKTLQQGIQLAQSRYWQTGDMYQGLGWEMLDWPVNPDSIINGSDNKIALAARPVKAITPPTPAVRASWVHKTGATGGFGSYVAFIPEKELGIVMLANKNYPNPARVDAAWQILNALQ
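20 mM phosphate pH 7.0 + 0.01% (detergent screen) or 0.0001% Triton X-100; 5.3 nM AmpC reagent; cpd preinc 15 min RT; nitrocefin (800 uM stock) to start; A480 q20 s × 4 min; Activity was normalised to no-enzyme and no-compound control wells.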
HCV inh: qHTS Assay for Inhibitors of Hepatitis C Virus (HCV). Huh7.5.1 HCVcc-Cre infection, luciferase reporter, 44 h. Potency, µM (top dose mostly 41.8 µM), for the others: at the top dose activity change, negative = inhibition, most hits filed as inhibitors. hit rate 3.4% among 340,000
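Whole-lifecycle infectious HCVcc-Cre system; cells 1,000/well, compound then virus (~0.5 moi) added 4 h after plating, 44 h culture. Luciferase read 15 sec following 15 min substrate incubation, room temp.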
Pf growth 96h: Primary qHTS for delayed death inhibitors of the malarial parasite plastid, 96 hour incubation | P. falciparum luciferase reporter growth, 96 h | Potency, µM (highest dose often 28.7 µM), for inactives: top-dose activity change, negative = inhibition, usual class: inhibitors | hit rate 6.9% among 320,000 | AID 504834, 2011
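P. falciparum expressing integrated firefly luciferase grown in erythrocytes (2% hematocrit, 0.05% parasitemia final) with compounds for 96 hours at 37 C, 5% CO2. Growth inhibition read as loss of luminescence after adding luciferase detection reagent.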
AMA1 RON2 block: qHTS for Inhibitors of AMA1-RON; Towards Development of Antimalarial Drug Lead: Primary Screen. hit rate 0.2% among 360,000. Potency, µM (top dose mostly 58.2 µM), without a hit: at the top dose activity change, negative = inhibition, hits mostly inhibitors. Plasmodium falciparum AMA1 (3D7) - RON2 peptide interaction. AID 720542, 2013. AlphaScreen AMA1-biotinylated RON2 peptide binding;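 note: 0% = vehicle wells and -100% = peptide control; nearly all actives have a fitted effect of over 45% in size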
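AMA1 (3D7) with his tag at 25 nM final met compounds first, then biotinylated RON2 peptide at 25 nM; detection used donor plus acceptor beads, 10 µg/mL apiece, read by AlphaScreen after 30 min at room temperature.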
Pf growth 48h: Primary qHTS for delayed death inhibitors of the malarial parasite plastid, 48 hour incubation; hit rate 5.9% among 310,000; P. falciparum luciferase growth in erythrocytes, 48 h; AID 504832, 2011; Potency, µM (titrated, usually from 28.7 µM), without a hit: at the top dose activity change, negative = inhibition, actives largely listed as inhibitors
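Luciferase-expressing parasites in RBCs, 2% Hct / 0.1% parasitemia final; RPMI 1640 + 0.5% Albumax; 37 C, 5% CO2, one generation; luminescence read-out, lower signal = inhibition.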
AmpC detergent: qHTS Inhibitors of AmpC Beta-Lactamase (assay with detergent); P00811; AmpC hydrolysis of nitrocefin, absorbance 480 nm, 0.01% Triton; hit rate 0.041% among 370,000; Potency, µM (highest dose often 114 µM), inactives show at the top dose activity change, negative = inhibition, actives largely listed as inhibitors; AID 485294, 2010;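 note: 0% = no-compound wells and -100% = no-enzyme wells; nearly all actives have a fitted effect of over 25% in size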
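AmpC (5.3 nM in the dispensed reagent) in 20 mM phosphate pH 7.0 with 0.01% (detergent screen) or 0.0001% Triton X-100 was preincubated with compounds for 15 min at room temperature. Nitrocefin was then added from an 800 uM solution, and hydrolysis was followed at 480 nm.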
An asterisk follows results filed as active; ? = inconclusive; . = not tested or not shown; [ ] = dose if it differs, or a comment. The list is not random: actives were taken first. Their share in the collection is about 11%. Calls come from the whole dose curve; as a rule, active = well fitted curve in the direction sought with a large enough effect; inconclusive = small, poorly fitted or top-dose-only effect, or another doubt; inactive = no such curve, though single readings can be large; an effect the other way counts as inactive or inconclusive. Unless noted, % is set by controls: 0 for no effect and ±100 for the full control effect; potency is the fitted concentration of half-maximal effect.

SMILES | AmpC inh no detg | HCV inh | Pf growth 96h | AMA1 RON2 block | Pf growth 48h | AmpC detergent
Cc1ccc(S(=O)(=O)N2CCOCC2)cc1C(=O)Nc1ccc(-c2cn3ccsc3n2)cc1 | 94.3% | 10µM* | -10.9% | -15.8% | 9.28µM* | -6.6%
COc1ccc(OC)c(C2CC(c3ccccc3)=NN2C(=S)Nc2ccccc2)c1 (stereo unspecified) | -16.6% | -4.2% | ? | -0.1% | 2.33µM* | 7.6%
COc1cnc(-c2ccccn2)nc1Sc1cccc(Cl)c1 | -20.0% | 7.08µM* | 1.47µM* | 28.7% | ? | ?
CCOC(=O)c1ccccc1NC(=O)Cc1sc(-c2cccnc2)nc1-c1ccc(C)cc1 | 1.1% | -26.6% | 2.62µM* | . | 4.15µM* | ?
CCOC(=O)Cc1csc(NC(=O)/C=C\c2ccccc2Cl)n1 | -9.8% | 10µM* | 23.8% | -7.4% | 31.1% | -4.3%
COC(=O)[C@@]12CCCCN1[C@H](c1ccc(-c3ccc4c(c3)OCO4)c(OC)c1)[C@@H]1C(=O)N(C)C(=O)[C@@H]12 | 152.3% | ? | 13.1µM* | -22.6% | 5.22µM* | -6.9%
CNC(=O)c1ccc(NC(=O)Cc2ccc(S(=O)(=O)N3CCOCC3)s2)cc1 | -13.5% | 9.3% | 14.7µM* | -8.4% | -32.3% | -14.5%
CCC1=NN(C(=O)c2ccc(Cl)cc2)C(O)(c2ccccc2)C1 (stereo unspecified) | -5.0% | -2.8% | 3.29µM* | 112.6% | ? | -0.4%
Cc1oc(-c2cccc(Cl)c2)nc1CN1CCC(C(=O)NCc2cccnc2)CC1 | 88.3% | ? | 29.4% | -0.2% | 2.62µM* | 0.1%
O=C(N/N=C/c1cccc(Oc2ccccc2)c1)c1ccncc1 | 4.4% | 7.7% | 3.7µM* | -5.5% | 6.7% | 0.7%
c1ccc(-c2nnc3sc(-c4csc5c4CCCC5)nn23)cc1 | 6.1% | ? | 22.6% | 0.8% | 10.4µM* | -6.2%
Cn1c(=O)c2c(nc(N3CCN(Cc4ccccc4)CC3)n2CC(=O)c2ccccc2)n(C)c1=O | . | . | . | 10.2% | . | .
COc1ccc(C(=O)N(c2ccc(C)cc2)S(=O)(=O)c2ccc(C)cc2)cc1 | . | . | . | . | . | 7.8%
CC1=C(C(=O)NCc2ccccc2F)C2(CCCCC2)OC1=O | . | . | . | . | . | 27.5%
COc1ccc2nc(C)cc(N/N=C/c3ccc(F)cc3)c2c1 | -32.2% | ? | 12.2% | 2.7% | ? | -9.0%
CC1(C)C2CC=C(/C=N/NC(=O)c3ccccc3O)C1C2 (stereo unspecified) | 11.2µM* | -6.0% | -24.3% | ? | -20.4% | -9.6%
CCOC(=O)N1CCC(Nc2c(-c3ccc(C)cc3)c(=O)c2=O)CC1 | -3.1% | 20.5% | 2.6% | 16.6% | -1.5% | -8.9%
COc1cc(C(=O)O)cc(OC)c1OCc1cc(C(=O)O)oc1C | -11.3% | 17.3% | -11.1% | -0.9% | 7.4% | -21.8%
Cc1ccccc1Nc1cc(C(=O)NCc2cccs2)c2ccccc2n1 | . | . | . | . | . | 6.6%
COC(=O)c1sccc1NC(=O)Nc1cccc(C)c1C | -24.3% | 15.7% | 4.15µM* | -7.8% | 23.0% | 1.3%
Cc1nn(-c2ccc(N3CCCC3)nn2)c(C)c1CCC(=O)N1CCN(c2ccccc2F)CC1 | . | . | . | . | . | -2.6%
O=C(c1ccc(CS(=O)(=O)c2ccccc2)o1)N1CCOCC1 | -5.6% | 2.7% | 11.7µM* | -4.8% | . | 5.4%
CCn1cc(C(=O)NCc2cccnc2)c2cc(OC)c(OC)cc2c1=O | -6.2% | 10.3% | 2.08µM* | ? | 22.6% | 3.2%
NNc1nc2sc3c(c2c(=O)n1C1CCCCC1)CCN(Cc1ccccc1)C3 | 0.8% | -12.5% | 1.17µM* | 0.4% | ? | 1.2%
CCOC(=O)c1c(C)[nH]c(C)c1S(=O)(=O)NCC(=O)Nc1cccc(SC)c1 | . | . | . | . | . | 2.9%
SMILES | AmpC inh no detg | HCV inh | Pf growth 96h | AMA1 RON2 block | Pf growth 48h | AmpC detergent
CC(=O)Nc1ccc(NC(=O)COC(=O)c2cc(S(=O)(=O)N(C)C)ccc2N2CCCC2)cc1 | -15.3% | 4.5% | 2.8% | 0.0% | -13.4% | -6.0%
Cc1cccc(OCCCCCN2CCOCC2)c1 | -5.4% | -29.5% | ? | -7.9% | 0.7% | -11.7%
COCCNC(=O)CN(c1cc(Cl)ccc1OC)S(=O)(=O)c1ccc(C)c([N+](=O)[O-])c1 | 99.2% | 0.2% | 399.9% | 0.3% | ? | -3.3%
O=[N+]([O-])c1ccc(N(c2ccccc2)c2ccccc2)cc1 | -26.5% | 2.2% | ? | 165.1% | ? | 1.6%
CN(C)CCCNC(=O)C(=O)NCC(c1ccc2c(c1)OCO2)N1CCOCC1 (stereo unspecified) | . | . | . | . | . | 5.4%
COc1cc(CNc2nc(C)c([N+](=O)[O-])c(C)c2C#N)cc(OC)c1OC | 17.9%[2.29 µM] | 6.31µM* | ? | 13.1% | 6.5% | -14.5%
COc1cccc(Nc2nc(-c3sc(C)nc3C)cs2)c1 | -8.3% | 5.01µM* | -1.7% | ? | 32.4% | -6.1%
Cc1ccc(CNC(=O)Cn2c(=O)n(-c3ccc(C)cc3)c(=O)c3c2c2cc(C)ccc2n3C)cc1 | . | . | . | . | . | -1.7%
Cc1ccc(CN2CCN(Cc3cccn3-c3ccccn3)CC2CCO)cc1 (stereo unspecified) | 11.3% | -18.5% | 46.4% | -2.9% | -0.9% | -2.3%
COc1cccc(C(=O)Oc2ccc(/C=N/Nc3ccc(C(=O)O)cc3)cc2OC)c1 | -39.0% | 8.3% | 28.0% | -26.0% | 0.0% | -13.0%
COC(=O)C1CCN(c2cnccn2)CC1 | -4.7% | 12.8% | ? | -2.3% | 57.9% | 7.1%
